activity, activity change, negative = inhibition and Potency data for 40 molecules are collected here from PubChem BioAssay (NCATS).

Calls of active or inactive are those of the source. The call rests on the fitted dose curve.
Potency means the concentration at half of the fitted maximal effect.

Chain of Catechol O-methyltransferase (Homo sapiens) (P21964 whole entry, looked up): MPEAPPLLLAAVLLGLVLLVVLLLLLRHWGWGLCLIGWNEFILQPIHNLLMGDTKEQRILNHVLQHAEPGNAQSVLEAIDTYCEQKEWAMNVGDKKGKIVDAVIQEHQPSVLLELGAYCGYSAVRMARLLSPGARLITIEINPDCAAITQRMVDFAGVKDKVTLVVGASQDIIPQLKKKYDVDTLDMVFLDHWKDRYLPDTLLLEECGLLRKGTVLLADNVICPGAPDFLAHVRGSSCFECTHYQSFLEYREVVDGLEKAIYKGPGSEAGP

One test addresses Catechol O-methyltransferase (Homo sapiens) (UniProt P21964). Briefly: Confirmatory Screen for Target Class Profiling of Small Molecule Inhibitors of Methyltransferases (AID 1745852). On activity change, negative = inhibition: on the % scale 0 is the no-effect control and ±100 the full control effect. The note with it: MTase-Glo luminescence, SAH detection, recombinant enzyme; measured here: COMT max response; stronger effect = lower value.
For `O=C(CC1CCCC1)N1CCC(Nc2cccnc2)C1` (stereo not drawn), the activity was -11%.

Regarding `Cc1cnc(C2CC2)n1C1CCN(S(=O)(=O)c2ccc3c(c2)OCCO3)CC1`, the activity is -0.0283%.

On to `COc1ccc(CN2C(=O)c3cc4ccccc4n3CC2(C)C(=O)NCc2ccccc2)cc1OC` (stereo not drawn), for which the activity stood at 4.11%.

For `COc1ccc(N2CCN(C(=O)c3cc(NC(C)=O)cc4nc(C)ccc34)CC2)cc1`, the activity turned out to be 1.89%.

With `COc1ccc(C(=O)N(Cc2ccco2)S(=O)(=O)c2ccc3c(c2)n(C)c(=O)n3C)cc1`, the activity is -5.23%.

In the case of `CN(C)CC1(O)CCC2(CCN(C(=O)c3cccn3C)CC2)CC1`, the activity stood at 7.38%.

`C[S+](=O)([O-])N1CCC(Cn2ccc3c(N4CCOCC4)nc(-c4cccc5[nH]ncc45)cc32)CC1`: the activity is -13.4%.

Another test concerns the target Guanidinoacetate N-methyltransferase (Homo sapiens) (UniProt Q14353). Described as above. The note with it: MTase-Glo luminescence, SAH detection, recombinant enzyme; activity change, negative = inhibition: at 57.3 µM (top of the series) unless noted; series mostly up to 57.3 µM.
For `c1ccc(-c2cc3c(cn2)NCCN(CC2CC2)C3)cc1`, the activity change, negative = inhibition stood at 7.08% [at 114 µM].

Regarding `Cc1c(O)cc(O)c2c(=O)c(O)c(-c3ccc(O)c(O)c3)oc12`, the Potency was 24.1 µM (active).

Consider `Nc1nc(NCc2ccc(Cl)cc2Cl)cc(C2CC(O)C2)n1` (stereo not drawn), for which the activity change, negative = inhibition is -2.38%.

Regarding `O=C(O)c1ccc2c(c1)C1C=CCC1C(c1ccc(Cl)cc1)N2` (stereo not drawn), the Potency was 42.9 µM (active).

With `Cc1nc(NC(=O)C2CC(=O)N(c3n[nH]c4cc(Br)ccc34)C2)sc1C` (stereo not drawn), the activity change, negative = inhibition was 3.17%.

Take `CCCC1c2cccn2CCN1C(=O)Nc1ccc(F)cc1F` (stereo not drawn): the activity change, negative = inhibition worked out at 1.31%.

As for `COc1cccc(N2C(=O)c3cc4occc4n3CC2(C)C(=O)NC2CCCCCC2)c1` (stereo not drawn), the activity change, negative = inhibition was -2.57%.

As to `COc1ccc(CCNC(=O)c2ccc(CN3C(=O)CCn4nccc43)cc2)cc1OC`, the Potency is 24.1 µM (active).

Take `CCN(CC)CCCNC(=O)CCc1nnc2n(Cc3ccccc3)c(=O)c3ccccc3n12`: the activity change, negative = inhibition came to 0%.

For the molecule `O=C(c1ccc(C2CCCNC2)cc1)N1CCN(c2ccncc2)CC1` (stereo not drawn), the activity change, negative = inhibition turned out to be 2.03%.

For `CC1CCCCN1CCNC(=O)CCc1nnc2n(Cc3ccc(F)cc3)c(=O)c3ccccc3n12` (stereo not drawn), the activity change, negative = inhibition turned out to be 0%.

As to `O=C(NCCc1ccc(Cl)cc1)c1ccc2c(=O)[nH]c3c(C(=O)NC4CCCC4)sc(=S)n3c2c1`, the Potency was 27.1 µM (active).

Turning to `CCOC(=O)c1cc2n(n1)CC(C)(C(=O)NCCC(C)C)N(c1ccccc1C)C2=O` (stereo not drawn), the Potency result was “inactive”.

In the case of `CCN(CCc1nc2ccc(C)cc2[nH]1)C(=O)c1ccccc1C1CCNC1` (stereo not drawn), the activity change, negative = inhibition stood at 8.24%.

`CC1CCN(CCCNC(=O)CCc2nnc3n(Cc4ccccc4)c(=O)c4ccccc4n23)CC1`: the activity change, negative = inhibition came to 0%.

Take `COc1ccc(S(=O)(=O)N2CCC(n3c(=O)[nH]c4ccccc43)CC2)cc1`: the activity change, negative = inhibition is -12%.

As for `CCCN1CCn2c3c(c4cc(OC)ccc42)CCN=C31`, the activity change, negative = inhibition was -1.32%.

On to `COc1cccc(Nc2cc3c(cn2)CN(Cc2cccnc2)CCN3)c1`, for which the activity change, negative = inhibition turned out to be 2.65% [at 85.7 µM].

As for `OCC1(Cc2ccccc2)CCCN(Cc2cn[nH]c2-c2ccc(F)cc2)C1` (stereo not drawn), the activity change, negative = inhibition is 4.38%.

Take `COc1ccc(OC)c2c1cc1n2CC(C)(C(=O)NC2CCCCC2)N(Cc2ccccn2)C1=O` (stereo not drawn): the activity change, negative = inhibition is -3.03%.

For the molecule `CN(Cc1ccccc1)C1(C(=O)NC2CCC(O)CC2)Cc2ccccc2C1` (stereo not drawn), the activity change, negative = inhibition amounted to 3.98%.

As for `Cc1ccsc1CCNC(=O)Cn1c(=O)oc2cc(S(=O)(=O)N3CCCC3)ccc21`, the activity change, negative = inhibition was -1.17%.

Regarding `COc1ccc(-c2nc3ccccc3[nH]2)cc1`, the Potency was 15.2 µM (active).

On to `CC(C)CCn1c(=O)c2ccccc2n2c(CCC(=O)N3CCN(Cc4ccccc4)CC3)nnc12`, for which the activity change, negative = inhibition was determined as 0%.

`Cc1ccc(C(=O)O)c2c1N[C@@H](c1ccc(Cl)cc1)[C@H]1CC=C[C@@H]21`: the activity change, negative = inhibition is 0.676%.

In the case of `COC(=O)[C@@H]1Cc2ncn(Cc3ccc(Cl)cc3)c2CN1CCCc1ccccc1`, the activity change, negative = inhibition is 2.15% [at 85.7 µM].

In the case of `CN1CCCC2(C1)CN(C)c1ccc(C(=O)NCC3CCCCC3)cc12` (stereo not drawn), the activity change, negative = inhibition is -0.167% [at 85.7 µM].

For the molecule `O=C(NCc1ccccc1)c1ccc2c(=O)nc3c(-c4ccccc4F)n[nH]n3c2c1`, the Potency is 0.121 µM (active).

Regarding `CCNc1ncc(CN2CCN(c3ccncc3)CC2)cn1`, the activity change, negative = inhibition amounted to 1.98%.

Turning to `Cn1c(=O)n(C)c2cc(S(=O)(=O)Nc3ccc(-c4nnc(-c5ccccc5)o4)c(Cl)c3)ccc21`, the activity change, negative = inhibition is -7.85%.

Regarding `CC1CCN(CCCNC(=O)CCc2nnc3n(Cc4ccc(F)cc4)c(=O)c4ccccc4n23)CC1`, the activity change, negative = inhibition was -2.12%.

Regarding `Cn1c(=O)n(C)c2cc(S(=O)(=O)N3CCN(C4CCCCC4)CC3)ccc21`, the activity change, negative = inhibition was -0.234%.

For `CCNc1nccc(N2CCC(CC(=O)N3CCN(c4ccccc4F)CC3)CC2)n1`, the activity change, negative = inhibition was determined as 4.58%.

In the case of `O=C(CC1CCCC1)N1CCC(Nc2cccnc2)C1` (stereo not drawn), the activity change, negative = inhibition is -10.5%.

`Cc1cnc(C2CC2)n1C1CCN(S(=O)(=O)c2ccc3c(c2)OCCO3)CC1`: the activity change, negative = inhibition is -2.25%.

For `COc1ccc(CN2C(=O)c3cc4ccccc4n3CC2(C)C(=O)NCc2ccccc2)cc1OC` (stereo not drawn), the activity change, negative = inhibition came out at 0%.
